# Measured values published in PubChem BioAssay (Tox21).
# Values without a mark were called inactive. Inconclusive results are not listed. Entries that show only a call come without a potency. Activity calls are given as the source filed them. Unless noted, the call rests on the fitted dose curve; in most records, active means well fitted curve in the direction sought with a large enough effect in the repeat runs; inconclusive means weak or mixed curves; inactive means no such curve, though single readings can be large; an effect the other way counts as inactive or inconclusive.
# Columns and labels:
# [1] = qHTS assay to test for compound auto fluorescence at 535 nm (green) in HEK293 cells (AID 720680)
# [2] = qHTS assay to test for compound auto fluorescence at 460 nm (blue) in HEK293 cell free culture (AID 720681)
# Method in brief: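 Compounds were added to cell-free DMEM with 10% FBS and fluorescence read directly. The blue channel used 405 nm excitation and 460 nm emission, with triamterene as the reference fluorophore.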
# [3] = qHTS assay to test for compound auto fluorescence at 535 nm (green) in HEK293 cell free culture (AID 720682)
# Method in brief: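 No cells present: wells hold DMEM supplemented with 10% FBS, into which compound or vehicle is pinned. Green emission is then recorded (485 nm excitation, 535 nm emission) and scaled to fluorescein.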
# [4] = qHTS assay to test for compound auto fluorescence at 590 nm (red) in HEK293 cell free culture (AID 720683)
# Method in brief: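 Cell-free wells of DMEM with 10% FBS received compound, and intrinsic fluorescence was read at excitation/emission 540/590 nm. Values expressed as equivalence to Rose Bengal sodium.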
# [5] = qHTS assay to test for compound auto fluorescence at 590 nm (red) in HepG2 cell free culture (AID 720684)
# Method in brief: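 Auto fluorescence equivalency versus Rose Bengal sodium, red channel Ex/Em 540/590 nm; compounds in cell-free MEM/10% FBS; DMSO vehicle control.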
# [6] = qHTS assay to test for compound auto fluorescence at 460 nm (blue) in HepG2 cell free culture (AID 720685)
# Method in brief: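 Cell-free plates of MEM plus 10% FBS received 23 nL compound or DMSO vehicle; blue-channel (405/460 nm) intensity scored against triamterene as reference fluorophore.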
# [7] = qHTS assay to test for compound auto fluorescence at 535 nm (green) in HepG2 cell free culture (AID 720686)
# [8] = qHTS assay to test for compound auto fluorescence at 460 nm (blue) in HepG2 cells (AID 720687)
# Method in brief: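 HepG2 cells in MEM with 10% FBS, attached overnight at 37 C, were exposed to compound or DMSO for 1 hr at 37 C, 5% CO2. Blue fluorescence was read at 405/460 nm, with triamterene as reference fluorophore.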
# [9] = qHTS assay to identify small molecule antagonists of the glucocorticoid receptor (GR) signaling pathway - cell viability counter screen (AID 720693); further: nearly all actives have a fitted effect of over 55% in size
# [10] = qHTS assay for identifying genotoxic compounds that show differential cytotoxicity against isogenic chicken DT40 cell lines with known DNA damage response pathways - wild type cell line (AID 743012); further: nearly all actives have a fitted effect of over 60% in size; further: potency means the concentration at half of the fitted maximal effect
# Method in brief: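 Endpoint: CellTiter-Glo luminescence, 30 min RT. Cells: wild type DT40, 300/well. Exposure: compounds in DMSO, 40 h, 37 C/5% CO2, after ~0.5 h pre-incubation.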
# [11] = qHTS assay for identifying genotoxic compounds that show differential cytotoxicity against isogenic chicken DT40 cell lines with known DNA damage response pathways - Rev3 mutant cell line (AID 743014); further: nearly all actives have a fitted effect of over 55% in size; further: potency means the concentration at half of the fitted maximal effect
# [12] = qHTS assay for identifying genotoxic compounds that show differential cytotoxicity against isogenic chicken DT40 cell lines with known DNA damage response pathways - Rad54/Ku70 mutant cell line (AID 743015); further: nearly all actives have a fitted effect of over 60% in size; further: potency means the concentration at half of the fitted maximal effect
# [13] = qHTS assay to identify small molecule antagonists of the androgen receptor (AR) signaling pathway using the MDA cell line - cell viability counter screen (AID 743041; further: nearly all actives have a fitted effect of over 45% in size)
# Method in brief: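 Compound exposure lasted 16 h at 37C in MDA-kb2 AR-luc cells stimulated with R1881. Protease-based CellTiter-Fluor reagent was applied for the final 30 min and fluorescence measured.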
# [14] = target: Glucocorticoid receptor (Homo sapiens) (UniProt P04150); test: qHTS assay to identify small molecule agonists of the glucocorticoid receptor (GR) signaling pathway (AID 720691; active means well fitted activation curve with a large enough effect in the signal ratio in the repeat runs, not every such curve was filed as active; the % refers to the signal ratio)
# Sequence of Glucocorticoid receptor (Homo sapiens) (P04150 whole entry, looked up): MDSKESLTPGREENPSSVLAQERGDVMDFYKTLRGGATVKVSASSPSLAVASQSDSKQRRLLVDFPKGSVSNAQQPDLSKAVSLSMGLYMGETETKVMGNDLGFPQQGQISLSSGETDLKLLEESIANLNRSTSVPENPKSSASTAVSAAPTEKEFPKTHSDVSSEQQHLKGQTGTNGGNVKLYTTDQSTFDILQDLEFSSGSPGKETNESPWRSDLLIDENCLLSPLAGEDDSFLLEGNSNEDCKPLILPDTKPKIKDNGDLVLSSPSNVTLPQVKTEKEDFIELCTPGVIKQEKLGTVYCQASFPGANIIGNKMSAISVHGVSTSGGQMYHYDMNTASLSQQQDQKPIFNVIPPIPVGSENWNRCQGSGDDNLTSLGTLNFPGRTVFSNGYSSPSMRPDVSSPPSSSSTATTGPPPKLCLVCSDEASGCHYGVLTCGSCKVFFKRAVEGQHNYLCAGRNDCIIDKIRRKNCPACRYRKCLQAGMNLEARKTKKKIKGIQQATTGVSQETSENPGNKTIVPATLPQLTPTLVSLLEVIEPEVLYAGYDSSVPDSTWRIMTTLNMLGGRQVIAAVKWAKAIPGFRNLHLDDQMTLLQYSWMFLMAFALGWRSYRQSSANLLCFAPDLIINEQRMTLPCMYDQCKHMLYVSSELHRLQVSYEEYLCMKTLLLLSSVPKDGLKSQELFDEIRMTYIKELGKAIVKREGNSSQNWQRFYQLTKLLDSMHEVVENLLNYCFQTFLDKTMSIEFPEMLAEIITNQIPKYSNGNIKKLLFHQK
# Method in brief: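 Measures GR pathway activation through a GRE-beta-lactamase reporter stably integrated in HeLa cells, with 18 h compound treatment at 37 C and fluorescence detection using a FRET substrate.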
# [15] = target: Glucocorticoid receptor (Homo sapiens) (UniProt P04150); test: qHTS assay to identify small molecule antagonists of the glucocorticoid receptor (GR) signaling pathway (AID 720692; active means well fitted inhibition curve with a large enough effect in the signal ratio in the repeat runs, not every such curve was filed as active; the % refers to the signal ratio)
# Method in brief: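 Tox21 10K library screened in concentration-response for blockade of dexamethasone (5 nM final)-induced GRE-bla reporter activity in HeLa cells; 18 h treatment, fluorescence read.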
# [16] = qHTS assay to identify small molecule antagonists of the androgen receptor (AR) signaling pathway - cell viability counter screen (AID 743033; further: nearly all actives have a fitted effect of over 45% in size)
# [17] = target: Androgen receptor (Homo sapiens) (UniProt P10275); test: qHTS assay to identify small molecule antagonists of the androgen receptor (AR) signaling pathway (AID 743035; active means well fitted inhibition curve with a large enough effect in the signal ratio in the repeat runs, not every such curve was filed as active; the % refers to the signal ratio)
# Sequence of Androgen receptor (Homo sapiens) (P10275 whole entry, looked up): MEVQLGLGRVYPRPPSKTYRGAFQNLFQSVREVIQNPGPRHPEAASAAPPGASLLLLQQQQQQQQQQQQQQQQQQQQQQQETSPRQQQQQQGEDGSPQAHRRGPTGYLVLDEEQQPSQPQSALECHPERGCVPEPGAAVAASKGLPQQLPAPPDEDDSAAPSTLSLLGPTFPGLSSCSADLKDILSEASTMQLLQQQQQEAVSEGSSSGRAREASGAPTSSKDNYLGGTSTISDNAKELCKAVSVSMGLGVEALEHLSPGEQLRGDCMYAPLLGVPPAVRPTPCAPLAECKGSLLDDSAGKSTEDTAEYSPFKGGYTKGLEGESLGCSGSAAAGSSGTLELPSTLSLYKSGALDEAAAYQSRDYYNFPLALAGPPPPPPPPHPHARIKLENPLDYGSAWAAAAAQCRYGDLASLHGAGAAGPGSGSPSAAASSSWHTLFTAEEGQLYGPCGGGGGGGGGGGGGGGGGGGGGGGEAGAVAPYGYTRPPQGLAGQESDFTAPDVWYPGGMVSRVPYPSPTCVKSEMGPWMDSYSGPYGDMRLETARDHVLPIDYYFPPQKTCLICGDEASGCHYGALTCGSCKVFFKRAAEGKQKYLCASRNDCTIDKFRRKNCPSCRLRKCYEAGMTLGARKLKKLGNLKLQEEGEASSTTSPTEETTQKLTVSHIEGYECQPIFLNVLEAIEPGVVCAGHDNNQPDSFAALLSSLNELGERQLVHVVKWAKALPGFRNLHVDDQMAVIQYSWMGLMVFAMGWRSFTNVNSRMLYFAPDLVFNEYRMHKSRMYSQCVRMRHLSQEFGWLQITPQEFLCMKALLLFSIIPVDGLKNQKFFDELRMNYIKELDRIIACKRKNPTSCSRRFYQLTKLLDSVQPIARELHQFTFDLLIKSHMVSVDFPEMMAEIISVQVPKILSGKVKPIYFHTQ
# Method in brief: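 R1881 agonist challenge of a HEK293 UAS-beta-lactamase AR reporter line in the presence of compound (16 h, 37C); signal taken as FRET fluorescence after 2 h with LiveBLAzer B/G substrate at room temperature.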
# [18] = target: Androgen receptor (Homo sapiens) (UniProt P10275); test: qHTS assay to identify small molecule agonists of the androgen receptor (AR) signaling pathway (AID 743036; active means well fitted activation curve with a large enough effect in the signal ratio in the repeat runs, with a control signal flat, not every such curve was filed as active; the % refers to the signal ratio)
# Method in brief: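 Quantitative HTS of the Tox21 10K library in HEK293 cells bearing a stably integrated UAS-controlled beta-lactamase reporter. Compound exposure lasted 16 h at 37C. Reporter activity was detected by FRET substrate fluorescence after 2 h at room temperature.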
# [19] = target: Androgen receptor (Homo sapiens) (UniProt P10275); test: qHTS assay to identify small molecule agonists of the androgen receptor (AR) signaling pathway using the MDA cell line (AID 743040; further: nearly all actives have a fitted effect of over 20% in size)
# Method in brief: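 Testing was done with the MDA-kb2 AR-luc line, a human breast carcinoma stably transfected with MMTV-luciferase containing AR and GR response elements. Cells were exposed 16 h at 37C before ONE-Glo luminescence detection.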
# [20] = target: Androgen receptor (Homo sapiens) (UniProt P10275); test: qHTS assay to identify small molecule antagonists of the androgen receptor (AR) signaling pathway using the MDA cell line (AID 743042; further: nearly all actives have a fitted effect of over 55% in size)
# Method in brief: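 MDA-kb2 breast carcinoma cells carrying MMTV-luciferase (AR/GR responsive) were co-treated with compounds and the agonist R1881 for 16 h at 37C. Inhibition read as ONE-Glo luminescence; CellTiter-Fluor fluorescence measured in parallel for cytotoxicity.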
compound,measurement,setting,value
C/C=C\C/C=C/CCCCCCCCOC(C)=O,outcome,[1],inactive
same,Potency,[2],inactive
same,outcome,[3],inactive
same,outcome,[4],inactive
same,outcome,[5],inactive
same,Potency,[6],inactive
same,outcome,[7],inactive
same,Potency,[8],inactive
same,Potency,[9],inactive
same,Potency,[10],27.3 µM (active)
same,Potency,[11],27.3 µM (active)
same,Potency,[12],24.3 µM (active)
same,Potency,[13],inactive
O=c1[nH]ncc2ccccc12,outcome,[1],inactive
same,Potency,[2],inactive
same,outcome,[3],inactive
same,outcome,[4],inactive
same,outcome,[5],inactive
same,Potency,[6],inactive
same,outcome,[7],inactive
same,Potency,[14],inactive
same,Potency,[15],inactive
same,Potency,[9],inactive
same,Potency,[10],inactive
same,Potency,[11],inactive
CC[N+](CC)(CCNC(=O)C(=O)NCC[N+](CC)(CC)Cc1ccccc1Cl)Cc1ccccc1Cl,outcome,[1],inactive
same,Potency,[2],inactive
same,outcome,[3],inactive
same,outcome,[4],inactive
same,outcome,[5],inactive
same,Potency,[6],inactive
same,outcome,[7],inactive
same,Potency,[8],inactive
same,Potency,[9],inactive
same,Potency,[10],inactive
same,Potency,[11],inactive
same,Potency,[12],inactive
same,Potency,[13],inactive
CC(C)(c1ccccc1)c1ccccc1,outcome,[1],inactive
same,Potency,[2],inactive
same,outcome,[3],inactive
same,outcome,[4],inactive
same,outcome,[5],inactive
same,Potency,[6],inactive
same,outcome,[7],inactive
same,Potency,[8],inactive
same,Potency,[9],inactive
same,Potency,[10],inactive
same,Potency,[11],inactive
same,Potency,[12],inactive
same,Potency,[16],inactive
same,Potency,[13],inactive
C=COCC(C)C,outcome,[1],inactive
same,Potency,[2],inactive
same,outcome,[3],inactive
same,outcome,[4],inactive
same,outcome,[5],inactive
same,Potency,[6],inactive
same,outcome,[7],inactive
same,Potency,[8],inactive
same,Potency,[9],inactive
same,Potency,[10],inactive
same,Potency,[11],inactive
same,Potency,[16],inactive
same,Potency,[13],inactive
N#CCc1ccc(Cl)cc1Cl,outcome,[1],inactive
same,Potency,[2],inactive
same,outcome,[3],inactive
same,outcome,[4],inactive
same,outcome,[5],inactive
same,Potency,[6],inactive
same,outcome,[7],inactive
same,Potency,[8],inactive
same,Potency,[9],inactive
same,Potency,[11],inactive
same,Potency,[12],inactive
same,Potency,[16],inactive
same,Potency,[13],inactive
CC(=O)OCCN(CCOC(C)=O)c1ccc(N=Nc2ccc([N+](=O)[O-])cc2C#N)cc1,outcome,[1],inactive
same,Potency,[2],inactive
same,outcome,[3],inactive
same,outcome,[4],inactive
same,outcome,[5],inactive
same,Potency,[6],inactive
same,outcome,[7],inactive
same,Potency,[14],inactive
same,Potency,[9],inactive
same,Potency,[10],61.1 µM (active)
same,Potency,[11],30.6 µM (active)
same,Potency,[12],30.6 µM (active)
same,Potency,[16],inactive
same,Potency,[13],inactive
CCOC(C)=O,outcome,[1],inactive
same,Potency,[2],inactive
same,outcome,[3],inactive
same,outcome,[4],inactive
same,outcome,[5],inactive
same,outcome,[7],inactive
same,Potency,[8],inactive
same,Potency,[14],inactive
same,Potency,[15],inactive
same,Potency,[9],inactive
same,Potency,[10],inactive
same,Potency,[11],inactive
same,Potency,[12],inactive
same,Potency,[16],inactive
same,Potency,[13],inactive
C/C=C(/C(=C/C)c1ccc(O)cc1)c1ccc(O)cc1,"fluorescence, % of fluorescein",[1],0.128% [at 18.6 µM]
same,"fluorescence, % of fluorescent control",[2],0.115% [at 18.6 µM]
same,activity change,[3],-0.004% [at 18.6 µM]
same,"fluorescence, % of fluorescent control",[4],0.121% [at 18.6 µM]
same,"fluorescence, % of Rose Bengal",[5],0.0319% [at 18.6 µM]
same,"fluorescence, % of fluorescent control",[6],-0.0042% [at 18.6 µM]
same,"fluorescence, % of fluorescein control",[7],-0.0063% [at 18.6 µM]
same,Potency,[14],inactive
same,Potency,[10],inactive
same,Potency,[13],inactive
CC(C)C=O,outcome,[1],inactive
same,Potency,[2],inactive
same,outcome,[3],inactive
same,outcome,[4],inactive
same,outcome,[5],inactive
same,outcome,[7],inactive
same,Potency,[8],inactive
same,Potency,[14],inactive
same,Potency,[15],inactive
same,Potency,[9],inactive
same,Potency,[16],inactive
same,Potency,[13],inactive
OC(CCN1CCCC1)(c1ccccc1)C1CCCCC1 (stereo not given),"fluorescence, % of fluorescein",[1],6.8e-05% [at 18.6 µM]
same,"fluorescence, % of fluorescent control",[2],-0.0085% [at 18.6 µM]
same,activity change,[3],0.0202% [at 18.6 µM]
same,"fluorescence, % of fluorescent control",[4],-0.206% [at 18.6 µM]
same,"fluorescence, % of Rose Bengal",[5],-0.161% [at 18.6 µM]
same,"fluorescence, % of fluorescein control",[7],-0.0329% [at 18.6 µM]
same,"fluorescence, % of fluorescent control",[8],0.0411% [at 18.6 µM]
same,Potency,[14],inactive
same,Potency,[15],inactive
same,Potency,[10],11.4 µM (active)
same,Potency,[17],inactive
same,outcome,[18],inactive
same,outcome,[19],inactive
same,Potency,[20],inactive
CN(C)CCC=C1c2ccccc2C=Cc2ccccc21,outcome,[1],inactive
same,Potency,[2],inactive
same,outcome,[3],inactive
same,outcome,[4],inactive
same,outcome,[5],inactive
same,outcome,[7],inactive
same,Potency,[8],inactive
same,Potency,[14],inactive
same,Potency,[9],inactive
same,Potency,[10],8.41 µM (active)
same,Potency,[11],8.41 µM (active)
same,Potency,[12],10.6 µM (active)
same,Potency,[13],inactive
CCOC(=O)[C@H](CCc1ccccc1)N[C@@H](C)C(=O)N(CC(=O)O)C1Cc2ccccc2C1,outcome,[1],inactive
same,Potency,[2],inactive
same,outcome,[3],inactive
same,outcome,[4],inactive
same,outcome,[5],inactive
same,outcome,[7],inactive
same,Potency,[8],inactive
same,Potency,[14],inactive
same,Potency,[15],inactive
same,Potency,[9],inactive
same,Potency,[10],21.1 µM (active)
same,Potency,[13],inactive
CCCCCCCCN,outcome,[1],inactive
same,Potency,[2],inactive
same,outcome,[3],inactive
same,outcome,[4],inactive
same,outcome,[5],inactive
same,outcome,[7],inactive
same,Potency,[9],inactive
same,Potency,[10],inactive
same,Potency,[11],inactive
same,Potency,[12],inactive
same,Potency,[16],inactive
same,Potency,[13],inactive
